Reference: PubChem BioAssay (EPA / NIEHS)
Active and inactive are the calls of the source. How the source made its calls: active means hit-call score of the fitted dose curve at least 0.9, where 1 is the maximum; inactive means score below 0.9.

Key:
[1] = ATG_CRE_CIS: Attagene CIS-FACTORIAL HepG2 Assay for human cAMP Responsive Element (CRE) binding protein 3 (AID 2282926); conditions: HepG2 CRE cis-reporter, Attagene multiplexed mRNA; actives raise or lower the signal
Procedure, shortened: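 We dosed HepG2 cells bearing multiple cis-promoter reporter units for 24 h and measured reporter mRNA by RT-PCR with capillary electrophoresis detection. Bidirectional concentration-response fitting used DMSO as negative control.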

[2] = target: CCAAT/enhancer-binding protein beta (Homo sapiens) (UniProt P17676); test: ATG_C_EBP_CIS: Attagene CIS-FACTORIAL HepG2 Assay for human CCAAT/Enhancer Binding Protein (C/EBP) beta (AID 2282927); conditions: HepG2 Attagene cis-factorial transcription factor reporter; actives raise or lower the signal
Procedure, shortened: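 RT-PCR/capillary electrophoresis fluorescence of reporter mRNA, 24 h post-dose, in HepG2 cells carrying transfected cis-promoter reporter units. Bidirectional curve fitting against DMSO baseline captures gain or loss of signal.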

[3] = ATG_CMV_CIS: Attagene CIS-FACTORIAL HepG2 Assay for human CMV (Internal Marker) (AID 2282928); conditions: HepG2 CMV promoter reporter, transcription factor profiling; actives raise or lower the signal;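 further: endpoint acts as a background internal control marker rather than a target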
Procedure, shortened: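 Endogenous transcription factor activity read in HepG2 via transfected cis-promoter reporter units. After 24 h dosing, reporter mRNA measured by RT-PCR/capillary electrophoresis; gain or loss of signal fit relative to DMSO.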

[4] = ATG_DR4_LXR_CIS: Attagene CIS-FACTORIAL HepG2 Assay for human Liver X Receptor (LXR), DR4 submotif (AID 2282929); conditions: HepG2 Attagene DR4 cis-reporter, mRNA transcription; actives raise or lower the signal
Procedure, shortened: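 HepG2 cells transiently transfected with cis-promoter-driven multiplexed reporter units (DR4 element) were dosed for 24 h. Reporter mRNA was quantified by RT-PCR, fluorescent primer extension, HpaI digestion and capillary electrophoresis; bidirectional fitting versus DMSO baseline.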

[5] = target: Aryl hydrocarbon receptor (Homo sapiens) (UniProt P35869); test: ATG_Ahr_CIS: Attagene CIS-FACTORIAL HepG2 Assay for human Aryl Hydrocarbon Receptor (Ahr) (AID 2282930); conditions: HepG2 AhR cis-factorial reporter transcription; actives raise or lower the signal
Procedure, shortened: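 HepG2 cells transiently transfected with cis-element-driven multiplexed reporter transcription units; endogenous transcription factor activity measured as reporter mRNA 24 h after dosing. RT-PCR, 6-FAM labelling, HpaI digestion, capillary electrophoresis; bidirectional fitting versus DMSO baseline.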

[6] = ATG_AP_1_CIS: Attagene CIS-FACTORIAL HepG2 Assay for human Activator Protein 1 (AP-1) (AID 2282931); conditions: HepG2 Attagene cis-factorial AP-1 reporter mRNA; actives raise or lower the signal
Procedure, shortened: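 HepG2 cells transiently transfected with cis-element-driven multiplex reporter units; 24 h compound exposure. Reporter mRNA quantified by RT-PCR, FAM-labelled fragments resolved by capillary electrophoresis; bidirectional fit versus DMSO baseline.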

[7] = ATG_AP_2_CIS: Attagene CIS-FACTORIAL HepG2 Assay for human Activator Protein 2 (AP-2) (AID 2282932); conditions: HepG2 AP-2 cis-reporter, Attagene transcription factor profiling; actives raise or lower the signal
Procedure, shortened: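 HepG2 cells were transiently transfected with multiple cis-promoter reporter transcription units and dosed for 24 h. Reporter mRNA was measured by RT-PCR with capillary electrophoresis fluorescence; bidirectional fits relative to DMSO baseline.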

[8] = ATG_BRE_CIS: Attagene CIS-FACTORIAL HepG2 Assay for human Bone Morphogenetic Protein (BMP) Response Element (BRE) (AID 2282933); conditions: HepG2 BMP response element reporter, Attagene transcription factor profiling; actives raise or lower the signal
Procedure, shortened: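 Endogenous transcription factor activity at a BMP response element was monitored in transfected HepG2 cells 24 h after dosing. Fluorescent RT-PCR products were resolved by capillary electrophoresis, and activity was fitted in both directions versus DMSO.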

[9] = target: Retinoic acid receptor alpha (Homo sapiens) (UniProt P10276); test: ATG_DR5_RAR_CIS: Attagene CIS-FACTORIAL HepG2 Assay for human Retinoic Acid Receptor Alpha (RARE), DR5 submotif (AID 2282934); conditions: HepG2 Attagene cis-factorial RARE DR5 reporter, mRNA; actives raise or lower the signal;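 on AC50: reporter responds to endogenous RAR alpha beta and gamma in HepG2 not RARA alone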
Procedure, shortened: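 HepG2 cells transiently transfected with multiplexed reporter units under cis (DR5 RARE) promoters, so endogenous transcription factor activity is measured. After 24 h compound exposure, reporter mRNA is quantified by RT-PCR with fluorescent labelling and capillary electrophoresis; bidirectional fitting versus DMSO.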

[10] = ATG_E_Box_CIS: Attagene CIS-FACTORIAL HepG2 Assay for human Enhancer Box (E-box) (AID 2282936); conditions: HepG2 E-box cis-reporter transcription, actives raise or lower the signal
Procedure, shortened: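 HepG2 cells transiently transfected with multiplexed cis-element reporter units sensing endogenous transcription factor activity; 24 h compound exposure. Reporter mRNA measured by RT-PCR, 6-FAM primer extension, HpaI digestion and capillary electrophoresis; bidirectional fit versus DMSO.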

[11] = ATG_M_61_CIS: Attagene CIS-FACTORIAL HepG2 Assay for M61 Transcription Factor (Internal Marker) (AID 2282937); conditions: HepG2 Attagene CIS-FACTORIAL M61 internal marker reporter; actives raise or lower the signal
Procedure, shortened: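 HepG2 cells transiently transfected with cis-element-driven multiple reporter transcription units, dosed for 24 h. Reporter mRNA measured by RT-PCR, 6-FAM primer-extension labelling, HpaI digestion and capillary electrophoresis; bidirectional fit versus DMSO baseline.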

[12] = ATG_EGR_CIS: Attagene CIS-FACTORIAL HepG2 Assay for human Early Growth Response 1 (EGR1) (AID 2282938); conditions: HepG2 Attagene CIS-FACTORIAL EGR reporter mRNA; actives raise or lower the signal
Procedure, shortened: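 HepG2 cells transiently transfected with cis-promoter-driven multiplexed reporter transcription units; reporter mRNA measured 24 h after compound dosing by RT-PCR, 6-FAM primer extension, HpaI digestion and capillary electrophoresis. Bidirectional fit versus DMSO baseline.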

[13] = ATG_Ets_CIS: Attagene CIS-FACTORIAL HepG2 Assay for human Erythroblast Transformation Specific (ETS) (AID 2282941); conditions: HepG2 ETS cis-reporter transcription, actives raise or lower the signal
Procedure, shortened: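 Steps: transfect HepG2 with multiple reporter units; treat compound 24 h; isolate RNA, DNase-treat, reverse-transcribe; PCR-amplify, label with 6-FAM, digest with HpaI; separate by capillary electrophoresis. Activity fitted both directions versus DMSO.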

[14] = target: Hepatocyte nuclear factor 3-beta (Homo sapiens) (UniProt Q9Y261); test: ATG_FoxA2_CIS: Attagene CIS-FACTORIAL HepG2 Assay for human Forkhead box A2 (FOXA2) (AID 2282942); conditions: HepG2 cis-reporter transcription factor activity, 24 h; actives raise or lower the signal
Procedure, shortened: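 HepG2 cells transiently transfected with multiple cis-regulated reporter transcription units, dosed for 24 h. Reporter mRNA measured by RT-PCR, 6-FAM labelling, HpaI digestion and capillary electrophoresis; bidirectional fitting against DMSO baseline.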

[15] = ATG_FoxO_CIS: Attagene CIS-FACTORIAL HepG2 Assay for human Forkhead box O (FoxO) (AID 2282943); conditions: HepG2 Attagene cis-reporter, FoxO element, mRNA; actives raise or lower the signal
Procedure, shortened: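 HepG2 cells transiently transfected with cis-promoter-driven multiple reporter transcription units; 24 h after chemical dosing, reporter mRNA quantified by RT-PCR, fluorescent primer extension, HpaI digestion and capillary electrophoresis. Bidirectional fitting versus DMSO baseline.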

[16] = ATG_GATA_CIS: Attagene CIS-FACTORIAL HepG2 Assay for human GATA Binding Protein (AID 2282944); conditions: HepG2 GATA cis-element reporter, Attagene multiplex mRNA; actives raise or lower the signal
Procedure, shortened: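 Endogenous transcription factor activity was captured through cis-promoter-driven reporters in transfected HepG2 cells. After 24 h exposure, reporter transcripts were quantified by RT-PCR with fluorescent capillary electrophoresis, and responses fitted both directions against DMSO.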

[17] = ATG_GLI_CIS: Attagene CIS-FACTORIAL HepG2 Assay for human Zinc Finger Protein GLI1 (AID 2282945); conditions: HepG2, Attagene cis-factorial reporter mRNA, GLI element; actives raise or lower the signal
Procedure, shortened: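 HepG2 cells transiently transfected with cis-promoter multiplexed reporter units report endogenous transcription factor activity. After 24 h chemical exposure, reporter mRNA was quantified by RT-PCR, 6-FAM labelling, HpaI digestion and capillary electrophoresis, with bidirectional fitting against DMSO.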

[18] = target: Transcription factor E2F1 (Homo sapiens) (UniProt Q01094); test: ATG_E2F_CIS: Attagene CIS-FACTORIAL HepG2 Assay for human E2F Transcription Factor 1 (AID 2282935); conditions: HepG2 Attagene cis-reporter, E2F reporter RNA transcripts; actives raise or lower the signal
Procedure, shortened: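 HepG2 cells transiently transfected with multiplexed cis-element reporter units, dosed for 24 h. Reporter mRNA measured by RT-PCR, 6-FAM primer-extension labeling, HpaI digestion and capillary electrophoresis; bidirectional fit versus DMSO baseline.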

[19] = ATG_M_19_CIS: Attagene CIS-FACTORIAL HepG2 Assay for M19 Transcription Factor (Internal Marker) (AID 2282939); conditions: HepG2 Attagene CIS-FACTORIAL M19 internal marker reporter; actives raise or lower the signal
Procedure, shortened: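 Background-control endpoint from a multiplexed HepG2 reporter panel. Cells carrying cis-regulated reporter constructs are treated 24 h, then reporter transcripts are amplified, fluorescently labelled and sized by capillary electrophoresis. DMSO defines baseline.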

[20] = ATG_ERE_CIS: Attagene CIS-FACTORIAL HepG2 Assay for Estrogen Response Element (ERE) (AID 2282940); conditions: HepG2 ERE cis-reporter, Attagene RNA transcript; actives raise or lower the signal
Procedure, shortened: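 Cells used were human hepatoma HepG2, transfected with multiple reporter transcription units under cis-regulatory promoters. Reporter mRNA, read 24 h post-dosing via fluorescent RT-PCR products on capillary electrophoresis, was fitted bidirectionally relative to DMSO.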

Measured: AC50

Chain of Retinoic acid receptor alpha (Homo sapiens) (P10276 whole entry, looked up): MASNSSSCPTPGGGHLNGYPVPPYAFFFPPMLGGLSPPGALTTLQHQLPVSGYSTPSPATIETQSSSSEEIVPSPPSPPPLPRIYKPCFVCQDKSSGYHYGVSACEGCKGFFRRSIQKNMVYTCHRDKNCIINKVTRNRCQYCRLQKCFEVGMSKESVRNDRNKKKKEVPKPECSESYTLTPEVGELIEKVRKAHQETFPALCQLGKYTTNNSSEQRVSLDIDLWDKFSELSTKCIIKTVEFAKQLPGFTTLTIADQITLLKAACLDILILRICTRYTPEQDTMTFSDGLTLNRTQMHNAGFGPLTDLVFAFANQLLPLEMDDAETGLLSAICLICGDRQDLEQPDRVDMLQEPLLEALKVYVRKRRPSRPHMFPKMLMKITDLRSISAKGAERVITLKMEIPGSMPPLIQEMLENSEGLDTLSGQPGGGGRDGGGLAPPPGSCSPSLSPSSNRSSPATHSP
Chain of Hepatocyte nuclear factor 3-beta (Homo sapiens) (Q9Y261 whole entry, looked up): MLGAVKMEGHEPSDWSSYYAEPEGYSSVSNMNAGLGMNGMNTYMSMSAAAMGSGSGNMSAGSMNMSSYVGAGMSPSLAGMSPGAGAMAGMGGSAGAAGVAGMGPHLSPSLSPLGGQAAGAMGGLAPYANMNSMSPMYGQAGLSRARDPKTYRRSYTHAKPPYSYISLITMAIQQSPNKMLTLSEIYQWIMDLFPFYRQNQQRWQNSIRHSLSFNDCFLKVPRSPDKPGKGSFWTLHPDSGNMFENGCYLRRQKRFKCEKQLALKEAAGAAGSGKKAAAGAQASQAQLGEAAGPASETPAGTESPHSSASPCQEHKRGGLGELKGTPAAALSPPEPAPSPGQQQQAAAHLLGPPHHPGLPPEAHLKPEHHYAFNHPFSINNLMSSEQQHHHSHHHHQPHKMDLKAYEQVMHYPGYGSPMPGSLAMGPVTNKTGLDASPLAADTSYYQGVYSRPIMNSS
Chain of Transcription factor E2F1 (Homo sapiens) (Q01094 whole entry, looked up): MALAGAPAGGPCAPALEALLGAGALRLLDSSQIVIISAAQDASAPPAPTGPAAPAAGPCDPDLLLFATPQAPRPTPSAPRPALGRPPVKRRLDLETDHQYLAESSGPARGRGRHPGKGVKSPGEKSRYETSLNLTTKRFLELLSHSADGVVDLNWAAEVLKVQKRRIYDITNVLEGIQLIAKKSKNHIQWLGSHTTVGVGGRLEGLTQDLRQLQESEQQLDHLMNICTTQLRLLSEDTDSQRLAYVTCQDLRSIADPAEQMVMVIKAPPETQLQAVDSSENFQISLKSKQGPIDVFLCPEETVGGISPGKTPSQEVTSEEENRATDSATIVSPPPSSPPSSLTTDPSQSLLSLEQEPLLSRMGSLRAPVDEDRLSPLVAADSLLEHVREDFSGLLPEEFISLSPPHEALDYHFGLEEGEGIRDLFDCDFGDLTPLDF
Chain of CCAAT/enhancer-binding protein beta (Homo sapiens) (P17676 whole entry, looked up): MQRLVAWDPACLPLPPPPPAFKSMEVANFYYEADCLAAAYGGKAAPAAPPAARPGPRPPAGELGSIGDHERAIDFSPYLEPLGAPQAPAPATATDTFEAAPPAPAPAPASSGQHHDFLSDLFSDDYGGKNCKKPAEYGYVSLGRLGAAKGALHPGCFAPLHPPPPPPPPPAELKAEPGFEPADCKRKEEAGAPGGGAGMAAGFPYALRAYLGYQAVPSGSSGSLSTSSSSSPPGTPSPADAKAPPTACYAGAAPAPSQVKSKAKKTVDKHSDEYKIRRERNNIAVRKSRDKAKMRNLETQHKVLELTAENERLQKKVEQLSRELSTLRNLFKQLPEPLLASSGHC
Chain of Aryl hydrocarbon receptor (Homo sapiens) (P35869 whole entry, looked up): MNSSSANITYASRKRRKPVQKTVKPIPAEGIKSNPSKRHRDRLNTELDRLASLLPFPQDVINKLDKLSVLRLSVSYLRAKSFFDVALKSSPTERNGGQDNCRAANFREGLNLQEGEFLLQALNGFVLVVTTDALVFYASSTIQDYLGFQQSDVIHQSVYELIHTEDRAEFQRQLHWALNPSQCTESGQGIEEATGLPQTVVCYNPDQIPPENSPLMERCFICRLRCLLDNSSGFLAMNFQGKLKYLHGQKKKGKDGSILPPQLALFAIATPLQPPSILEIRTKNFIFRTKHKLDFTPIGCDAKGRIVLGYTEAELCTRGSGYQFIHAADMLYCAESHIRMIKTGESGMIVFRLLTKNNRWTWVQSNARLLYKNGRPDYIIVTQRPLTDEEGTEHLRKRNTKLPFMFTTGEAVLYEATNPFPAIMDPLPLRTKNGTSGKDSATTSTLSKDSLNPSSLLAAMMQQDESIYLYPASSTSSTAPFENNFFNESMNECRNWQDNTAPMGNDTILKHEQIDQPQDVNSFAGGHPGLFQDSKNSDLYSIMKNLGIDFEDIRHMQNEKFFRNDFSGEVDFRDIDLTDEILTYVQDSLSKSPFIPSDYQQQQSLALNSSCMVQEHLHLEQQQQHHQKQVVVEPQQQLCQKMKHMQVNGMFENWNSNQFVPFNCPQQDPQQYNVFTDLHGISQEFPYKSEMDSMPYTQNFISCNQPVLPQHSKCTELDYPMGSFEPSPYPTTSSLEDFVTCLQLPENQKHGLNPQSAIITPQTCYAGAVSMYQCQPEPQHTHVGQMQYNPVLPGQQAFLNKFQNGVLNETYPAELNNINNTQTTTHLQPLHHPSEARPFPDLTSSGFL

CCOC(=O)[C@@H](C)Oc1ccc(Oc2nc3ccc(Cl)cc3o2)cc1
active: [4] 152 µM | [8] 156 µM
inactive: [1] | [2] | [3] | [5] | [6] | [7] | [9] | [10] | [11] | [12] | [13] | [14] | [15] | [16] | [17]

CC(C)(C)OC(=O)c1ccc(O)cc1
active: [6] 70.1 µM
inactive: [1] | [2] | [3] | [4] | [5] | [7] | [8] | [9] | [18] | [10] | [11] | [12] | [13] | [14] | [15] | [16] | [17]

CC(Oc1cc(Cl)ccc1Cl)C(=O)O (centres undefined)
inactive: [1] | [2] | [3] | [4] | [5] | [6] | [7] | [8] | [9] | [10] | [11] | [12] | [19] | [13] | [14] | [15] | [16] | [17]

O=C(Nc1ccc2c(O)c(N=Nc3ccc(N=Nc4ccc(S(=O)(=O)O)cc4)cc3)c(S(=O)(=O)O)cc2c1)c1ccccc1
inactive: [1] | [2] | [3] | [4] | [5] | [6] | [7] | [9] | [10] | [11] | [12] | [19] | [20] | [13] | [14] | [15] | [17]
active: [8] 66.8 µM

COc1ccccc1N=Nc1c(S(=O)(=O)O)cc2cc(S(=O)(=O)O)cc(NC(C)=O)c2c1O
inactive: [1] | [2] | [3] | [4] | [6] | [7] | [8] | [9] | [18] | [10] | [11] | [12] | [13] | [14] | [15] | [17]
active: [5] 16.4 µM

Nc1ccc(N)c2c1C(=O)c1ccccc1C2=O
active: [1] 3.11 µM | [2] 11.3 µM | [5] 1.59 µM
inactive: [3] | [4] | [6] | [7] | [8] | [9] | [18] | [10] | [11] | [12] | [19] | [15] | [17]

CCCCCCCCCCCC(=O)OCC(O)CO (centres undefined)
active: [1] 48.2 µM | [5] 21.3 µM | [6] 158 µM | [9] 100 µM
inactive: [2] | [3] | [4] | [7] | [8] | [18] | [10] | [11] | [12] | [20] | [14] | [15] | [17]

CC1CC(O)CC(C)(C)C1 (centres undefined)
inactive: [1] | [2] | [3] | [4] | [5] | [6] | [7] | [8] | [18] | [10] | [11] | [12] | [19] | [13] | [14] | [15] | [16] | [17]
